The text below walks through data of PubChem BioAssay (NCI).

Structures are written as SMILES. “And” between values parts separate entries of the source, which are not always exact repeats. Equal values may be shown once. Compounds without any hit were thinned out: in the full panel of roughly 83,000, 20% have a hit.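 Cell lines were cultured in 96-well plates, exposed to a single compound concentration, and assessed for percent growth 48 hours later.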 The source made the active and inactive calls. The calls were made as follows: active = growth percent below 10; inactive = the rest.

This experiment relates to MCF7 breast. Put plainly: NCI-60 one-dose screen, 48 h (100 = growth as untreated, 0 = no growth, -100 = all killed). The settings on record: 10 µM unless noted.
Turning to `COc1ccc(C2c3cc4c(c(OC)c3CC3OCC(=O)C32)OCO4)cc1OC` (centres undefined), the growth was 6.05% [100 µM] (active) and -81% [100 µM] (active). For the compound `O=c1c2ccccc2nc(-c2ccccc2)n1/N=C/c1ccccc1[N+](=O)[O-]`, the growth was 65.7% [100 µM] (inactive) and 73.8% [100 µM] (inactive). In the case of `O=C1C=CC=C/C1=C1\N=C(c2ccccc2OCC(=O)c2ccc(Br)cc2)SS1` it was 77.7% [100 µM] (inactive) and 77% [100 µM] (inactive); in that of `CC1CC2(OC2C)C(=O)OC2CCN(C)C/C=C(/COC(=O)C1(C)O)C2=O` (centres undefined), 91.6% [100 µM] (inactive) and 82.5% [100 µM] (inactive); in that of `CCC(C)C1(O)OC2CC3(C)OC(=CC3=O)/C(C)=C\C3OC(=O)C1(C)C32` (centres undefined), -50% [100 µM] (active) and -100% [100 µM] (active). On to `CNC(=S)c1nnsc1N`, for which the growth is 19% [100 µM] (inactive) and 0.417% [100 µM] (active). The result for `N#CC1(C#N)N[C@@H](c2ccsc2)[C@H]2C(=O)N(c3ccccc3)C(=O)[C@H]21` reads 22.5% [100 µM] (inactive) and 12.4% [100 µM] (inactive); that for `NC(=O)CC1OC(=O)Cc2cc3c(c(O)c21)C(=O)c1c(O)cccc1C3=O` (centres undefined), 30.4% [100 µM] (inactive); that for `CC(C)C1OC(N)=C(C#N)C1(C#N)C#N` (centres undefined), 12.9% [100 µM] (inactive) and 2.2% [100 µM] (active). In the case of `O=C(NC1=NC2C=CC([N+](=O)[O-])=CC2S1)C(=O)Nn1c(=S)[nH]c2ccccc2c1=O` (centres undefined) it was 52.7% [100 µM] (inactive) and 8.91% [100 µM] (active); in that of `COc1c(O)ccc(C2=Cc3ccc(O)cc3OC2)c1OC`, -13.9% [100 µM] (active) and -13.3% [100 µM] (active); in that of `COc1cc2c(cc1C1COc3cc4occc4cc3C1=O)OCO2` (centres undefined), 65.2% [100 µM] (inactive) and 62.9% [100 µM] (inactive).

Regarding `Cc1ccc(/C=N/Nc2ccccn2)s1`, the growth was 13.4% [100 µM] (inactive) and 0.177% [100 µM] (active).

Consider `CC(=Nc1ccncc1)C(C)=Nc1ccncc1`, for which the growth is -47.5% [100 µM] (active) and -27.7% [100 µM] (active).

In the case of `COC(=O)C(=O)C(C(=O)C(=O)Nc1ccccc1OC)c1nc2ccc([N+](=O)[O-])cc2[nH]c1=O` (centres undefined), the growth is 43% [100 µM] (inactive) and 41.8% [100 µM] (inactive). The result for `Clc1c(Cl)c(Cl)c2nn(C3CCCO3)nc2c1Cl` (centres undefined) reads 15.9% [100 µM] (inactive) and -100% [100 µM] (active); that for `NC(N)=Nc1ccc(CC(N)C(=O)O)cc1` (centres undefined), 93.7% [12.5 µM] (inactive) and 76.9% [12.5 µM] (inactive). The result for `COC(=O)C(=O)C(C(=O)C(=O)Nc1ccccc1C(C)=O)c1nc2ccc(C(=O)c3ccccc3)cc2[nH]c1=O` (centres undefined) reads 25.6% [100 µM] (inactive) and 2.25% [100 µM] (active); that for `Cc1ccc2c(/C=C/c3ccc(N(C)C)cc3)ccc(C(C)C)cc1-2`, 57.7% [100 µM] (inactive) and 75.6% [100 µM] (inactive); that for `C=C1C(=O)O[C@H]2C[C@@]3(C)[C@H](O)CCC(=C)[C@@H]3[C@@H](OC(C)=O)[C@H]12`, -83.4% [100 µM] (active) and -77.4% [100 µM] (active). As for `COc1ccc2cc1Oc1ccc(cc1)C[C@@H]1c3cc(c(OC)cc3CCN1C)Oc1c(OC)c(OC)cc3c1[C@H](C2)N(C)CC3`, the growth was 35.9% [100 µM] (inactive) and -90.5% [100 µM] (active). In the case of `C/C(=C\COc1cc(O)c2c(c1)C(=O)c1cc(C)cc(O)c1C2=O)CCC1OC1(C)C` (centres undefined) it was 20.6% [100 µM] (inactive) and 2.66% [100 µM] (active). `COc1cc2c(c3c1c(=O)c1ccccc1n3C)C=C([N+](=O)[O-])C(C)(C)O2`: the growth is 9.29% [100 µM] (active) and -100% [100 µM] (active). The result for `CCCCCC(O)(CCCCC)CCCCCCCCC1=C(O)c2ccccc2C(=O)C1=O` reads -37.7% [100 µM] (active) and -36.7% [100 µM] (active); that for `C=CC1=C(C)C2=NC1=CC1=NC(=C(CC)/C1=C\O)C=C1N=C3C(=C1C)C(=O)[C@H](C(=O)OC)C3=C1NC(=C2)[C@@H](C)[C@@H]1CCC(=O)O`, 16.5% [100 µM] (inactive) and 5.87% [100 µM] (active); that for `Cc1ccc(OCC2OC(n3cnc4nc(N)nc(Cl)c43)CC2Oc2ccc(C)cc2)cc1` (centres undefined), 45.4% [100 µM] (inactive) and -87.9% [100 µM] (active). In the case of `N#Cc1nc(-c2cccc(-c3nc(C#N)c(N)o3)n2)oc1N` it was 58.8% [100 µM] (inactive) and -19.4% [100 µM] (active); in that of `Cc1ccc(/C=N/Nc2nncc3ccccc23)s1`, 19% [100 µM] (inactive) and 4.27% [100 µM] (active); in that of `COC(=O)c1ccc(NC(=O)O/N=C(\Cl)C(C)C)cc1`, -87.1% [100 µM] (active) and -100% [100 µM] (active).

Regarding `O=C1NC(N/N=C\C(O)C(O)C(O)C(O)CO)=N/C1=C\c1ccc(Cl)cc1` (centres undefined), the growth was 58.4% [100 µM] (inactive) and 13.9% [100 µM] (inactive). `COC(=O)c1cc(C#N)[nH]c1-c1ccsc1`: the growth was 9.03% [100 µM] (active) and -89.1% [100 µM] (active). The result for `COc1ccc2c(=O)c(-c3cc4c(cc3OC)OCO4)coc2c1` reads 74% [100 µM] (inactive) and 47.3% [100 µM] (inactive); that for `CC1OC23CCCCC2C(C#N)(C#N)C1(C#N)C(=N)O3` (centres undefined), -34% [100 µM] (active).

Consider `CCC/C(Cl)=N/OC(=O)Nc1cccc(F)c1`, for which the growth is -73.4% [100 µM] (active) and -100% [100 µM] (active). As to `CC(C)=CCc1c(OC(=O)c2c(C)cc(O)cc2O)cc(CO)c(CO)c1O`, the growth is -58.6% [100 µM] (active) and -100% [100 µM] (active). The result for `O=C(CCc1ccc(O)c(O)c1)c1ccc(O)c(O)c1O` reads -69.8% [100 µM] (active) and -72.6% [100 µM] (active); that for `COc1cc(-c2nc(SC)nc3c2CCc2ccccc2-3)cc(OC)c1OC`, 19.3% [100 µM] (inactive) and 8.46% [100 µM] (active); that for `COc1ccc2c(C)cc(N/N=C/c3ccc(C)s3)nc2c1`, -55.5% [100 µM] (active) and -100% [100 µM] (active).

On to `CSc1nc(Br)nc2ncn(C3CC(Oc4ccc(C)cc4)C(COc4ccc(C)cc4)O3)c12` (centres undefined), for which the growth was 64.8% [100 µM] (inactive) and -36.2% [100 µM] (active).
